The record followed here is PubChem BioAssay.

The target of this experiment is Pantothenate synthetase (Mycobacterium tuberculosis (strain ATCC 25618 / H37Rv)) (UniProt P9WIL5). In words: Recombinant Mtb pantothenate synthetase (PanC) inhibitors, coupled enzyme, confirmatory (AID 375).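 Also: 0% = full reaction with vehicle and 100% = no enzyme background.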 To be noted: coupled enzyme assay; at 10 µM, active compounds read high.

A number with no mark means an inactive call. No rule for the calls is given here.

Chain of Pantothenate synthetase (Mycobacterium tuberculosis (strain ATCC 25618 / H37Rv)) (P9WIL5 whole entry, looked up): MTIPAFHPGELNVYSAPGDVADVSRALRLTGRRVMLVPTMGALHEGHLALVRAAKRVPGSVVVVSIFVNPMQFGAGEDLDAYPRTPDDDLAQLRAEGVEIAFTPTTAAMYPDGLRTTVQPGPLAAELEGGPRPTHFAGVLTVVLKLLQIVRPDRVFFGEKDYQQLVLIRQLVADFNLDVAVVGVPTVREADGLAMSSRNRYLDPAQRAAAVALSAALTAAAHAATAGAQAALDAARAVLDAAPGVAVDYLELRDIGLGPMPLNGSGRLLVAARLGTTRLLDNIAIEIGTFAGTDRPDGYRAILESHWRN

Regarding `Cc1ccc(Cc2c(C)nc3c(C(=O)O)cnn3c2C)cc1`, the inhibition – broadly, the share of the control response that was lost under treatment – was 4%. Then `Cc1cccn2c(=O)c3cc(C(=O)NC4CCCC4)c(=N)n(C4CCCC4)c3nc12`, with 0%; and `COc1cccc(-c2cc(C(F)(F)F)nc(NCc3ccco3)n2)c1`, with 0%.

`CC1=C(C(=O)NCc2ccco2)C2(CCC(C)CC2)OC1=O` (configuration not stated): the inhibition is 4%. On to `N#CC1=C(N)N(c2ccccc2)C(c2ccco2)C1(C#N)C#N` (configuration not stated), for which the inhibition was 2%. Then `O=C(O)COc1ccc(S(=O)(=O)NCCc2ccccc2)cc1`, with 6%. The result for `Cc1cccc(C)c1NC(=O)c1cc(S(=O)(=O)N2CCOCC2)ccc1F` reads 0%.
